From PubChem BioAssay AID652104 (National Center for Advancing Translational Sciences (NCATS), 2013)
About 7,200 (1.8%) of roughly 410,000 compounds were called active. About 7% were inconclusive and are not listed. This is one part of a sample in which actives are shown more often than they occur. Calls follow the shape of the dose curve; as a rule, active = well fitted activation curve with a large enough effect; inconclusive = small, poorly fitted or top-dose-only effect, or another doubt; inactive = no such curve, though single readings can be large or run the other way.

Assay: qHTS of TDP-43 Inhibitors; also: nearly all actives have a fitted effect of over 50% in size; as to growth rescue (activation): % of control where 0% means no effect
Conditions: TDP-43 expressing yeast growth rescue, BacTiter-Glo, 24 h; series mostly up to 46.1 µM; growth rescue (activation): at the top concentration
Outline: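 Growth rescue of TDP-43-toxic yeast measured as ATP luminescence (BacTiter-Glo). Cells grown to mid-log in raffinose, induced in galactose at OD600=0.02, exposed to compound 24 hr at 30 deg C.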
Potency is read from the fitted curve at half-maximal effect.

Growth rescue (activation), inactive:
COc1ccc(CNC(=O)CSc2n[nH]c(-c3ccc(F)cc3)n2)cc1 3.73%
CCN(CCCNC(=O)Cn1ncc2c3ccccc3n(C)c2c1=O)Cc1ccccc1 15.9%
Cc1ccc2c(c1)N(C(=O)CCC(=O)N1CCc3ccccc3C1)CCO2 15.3%
O=C1CC(c2cccc(Cl)c2)CC(O)=C1C=Nc1ccccc1 (stereo not drawn) -2.18%
COc1ccc(C(=O)NCC(c2ccc(N(C)C)cc2)N2CCc3ccccc32)c(OC)c1 (stereo not drawn) 7.72%
CC1CCC(N2CC(=O)N(CCC3=CCCCC3)C(c3ccc(F)cc3)C2=O)CC1 (stereo not drawn) -22.5%
CC1(C(=O)NS(=O)(=O)c2ccccc2)CCN1C(=O)c1ccccc1 (stereo not drawn) 0.758%
CC(C)Cn1c(-c2ccc(S(=O)(=O)N3CCOCC3)cc2)csc1=Nc1cc(Cl)ccc1Cl 11.8%
O=C(Nc1ccc2c(c1)OCCO2)C1CCCC1 1.92%
CC(=O)c1ccc(N2CCN(CC(=O)Nc3ccccc3N3CCOCC3)CC2)cc1 -6.9% [at 9.22 µM]
O=C(NCCc1ccccc1)c1ccc2c(c1)N(Cc1ccccc1)C(=O)c1ccccc1S2(=O)=O 26.3%
Cc1c(CCNC(=O)c2ccc(C(F)(F)F)cc2)sc2nc(-c3ccc(F)cc3)nn12 1.73%
COc1ccc(-c2cn3nc(N4CCC(C(=O)Nc5cccc(C)c5C)CC4)sc3n2)cc1 6.6%
Cc1ccc(-c2nn3c(=O)cc(CN4CCN(C(=O)Nc5cccc(C(F)(F)F)c5)CC4)nc3s2)cc1 21.4%
Cc1ccc(-c2cn3c(n2)sc2cc(C(=O)NCc4cccs4)ccc23)c(C)c1 -0.34% [at 9.22 µM]
CS(=O)(=O)N(CC(O)Cn1c2ccccc2c2ccccc21)c1cccc2ccccc12 (stereo not drawn) -13.6%
CCCCN(C(=O)CSCC(=O)Nc1ccc(OC)cc1)c1c(N)n(CCC)c(=O)[nH]c1=O 13.8%
O=C1c2ccccc2S(=O)(=O)N1Cc1c(F)cccc1Cl -8.24%
CCOc1ccc(N(CC)C(=O)c2noc3c2COc2ccc(C)cc2-3)cc1 3.89%
CN(c1ccccc1)S(=O)(=O)c1cccc(C(=O)NNC(=O)c2ccncc2)c1 11.6%
CC1CCCCN1CC(=O)N1CCCc2c1c(=O)oc1ccc(OCc3ccccc3)cc21 (stereo not drawn) -26.7%
CC1CCN(c2nc3ccc(C(=O)N4CCN(c5ccccc5)CC4)cc3s2)CC1 0%
COc1cccc(C(NC(C)=O)c2nc(-c3ccccc3OC)cs2)c1 (stereo not drawn) 13.7%
CCN(CC)S(=O)(=O)c1ccc2c(c1)N(CC(=O)NCc1ccccc1)C(=O)CS2 7.04%
O=C(CSc1nc2nccnc2c(=O)n1CCc1c[nH]c2ccccc12)Nc1ccccc1F 20.8%
CCOC(=O)CN1C(=O)C(O)(CC(=O)c2ccccn2)c2ccccc21 (stereo not drawn) 9.65%
O=C(NC1CCCCC1)c1ccc(Cn2c(SCc3ccccc3)nc3cccnc32)cc1 -3.95%
CCOC(=O)C1CCN(CCC(=O)Nc2cccc(C)c2)CC1 7.09%
CC(=O)Nc1ccc(NC(=O)COc2ccccc2C(=O)Nc2cccc(Cl)c2Cl)cc1 7.69%
CCC(=O)Nc1ccc2nc(SCC(=O)N3CCc4ccccc43)sc2c1 -8.25%
CCOc1ccc(-n2nc3ccc(NC(=O)c4ccc(OC)c(Cl)c4)cc3n2)cc1 10.4%
CCOc1ccccc1C(=O)NC1(C(F)(F)F)NC(=O)N(CCc2ccc(OC)c(OC)c2)C1=O (stereo not drawn) 13.2%
COc1ccc(N2CCN(Cc3nc4c(c(=O)[nH]c(=O)n4C)n3Cc3ccc(Cl)cc3)CC2)cc1 -19.3%
CCOC(=O)N1CCC(NC(=O)c2cnn(-c3cccc(C)c3)c2C2CCN(C(=O)OC(C)(C)C)CC2)CC1 -5.08%
CCNC(=O)c1cc2n(n1)CCCN(Cc1ccc(C)cc1)C2=O -4.05%
COc1cccc(N2CCN(C(=O)CCCCCn3c(=O)[nH]c4ccccc4c3=O)CC2)c1 13%
CCOCCCNC(=O)c1c(NC(=O)Cc2coc3c(C)c(C)ccc23)sc2c1CCC2 0%
CCN(CC)c1ccc(NS(=O)(=O)c2cc(-c3cc(C)no3)ccc2C)c(C)c1 -14.9%
COc1ccc(N(CC(=O)NC(C)(C)C)C(=O)c2ccco2)cc1 11.1%
CCOc1ccc(CNC(=O)c2cc(-c3ccc(Cl)s3)nc3ccccc23)cc1 22.8%
COc1ccc(-c2cc(C(=O)NCc3cc(OC)c(OC)c(OC)c3)[nH]n2)cc1 -13%
Cc1[nH]nc(-c2ccc(OCc3cnn(-c4ccccc4)c3)cc2O)c1Oc1ccc(Cl)cc1 -0.901%
CN(C)C(CNC(=O)CCCOc1ccccc1)c1ccco1 (stereo not drawn) 8.75%
COC(=O)c1cc2occc2n1Cc1nc(-c2ccc(C)cc2)oc1C 10.7%
CCc1ccccc1OCCSc1nc(-c2cccs2)nc2cc(=O)[nH]n12 2.88%
COc1ccc(Cc2nnc(SCC(=O)c3cccc([N+](=O)[O-])c3)n2C)cc1 -18.2%
CCN(CC)S(=O)(=O)c1nnc(NC(=O)COc2ccccc2Cl)s1 22.7%
O=C(O)c1ccc(CSc2nc3cccnc3n2Cc2cccc(F)c2)cc1 0%
CCOc1ccccc1C(=O)Nc1ccc2c(c1)N(C)C(=O)c1ccccc1S2 10.1%
CCCCN1CC(c2nc3ccccc3n2CCCCOc2ccc(C)cc2C)CC1=O (stereo not drawn) -86.6%
O=S(=O)(c1ccccc1)N1CCC(c2ccccc2)CC1 0.641%
Cc1ccc(/C=N/NC(=O)Cn2ccc(C(F)(F)F)n2)o1 -13.1%
Cc1ccc(CNC(=O)CCc2c(C)nc3nc(CNC(=O)OC(C)(C)C)nn3c2C)cc1 9.83%
COc1ccc(-n2c(=O)c3ccccc3n(Cc3ccccc3Cl)c2=O)cc1 15.2%
CCCCOc1ccc(NC(=O)c2cc3c(n(-c4ccc(Cl)cc4)c2=O)CCCC3=O)cc1 -8.97%
Cc1cccc2nc(-c3ccc(Cl)s3)c(Nc3ccc4c(c3)OCCO4)n12 23.9%
Cc1ccc(C(=O)N/N=C\c2cc(Br)c(Br)o2)cn1 -16.6%
COc1ccc(CN2CCCC(CNC(=O)c3ccc(F)cc3)C2)cc1OC (stereo not drawn) -11.7% [at 0.397 µM]
CCN1CCN(C(=O)CN(C)S(=O)(=O)c2ccc3ccccc3c2)CC1 4.91%
OC(c1ccccc1)c1nc(-c2cnc3ccccc3c2)cs1 (stereo not drawn) 0%
Cc1ccc(C2CCN(C(=O)c3cnn(-c4ccccc4Cl)c3C3CCN(C(=O)OC(C)(C)C)CC3)C2)cc1 (stereo not drawn) 14.4%
COc1ccccc1-c1n[nH]nc1C1=CC(=O)CC(C)(C)C1 0%
Cc1ccc(S(=O)(=O)NCc2cn3ccsc3n2)c(C)c1 -1.93%
COc1cccc(NC(=O)C2CCN(c3cc(C)nc4c(-c5ccc(Cl)cc5)c(C)nn34)CC2)c1 1.98%
CCN(Cc1ccccc1)S(=O)(=O)c1ccc2c(c1)CCCN2C(C)=O 0%
CCc1noc(C)c1C(=O)OCC(=O)c1ccc(NC(=O)CC(C)C)cc1 -3.44%
O=C(Nc1nc2ccc(F)cc2s1)c1nc(SCc2ccccc2F)ncc1Cl 5.76%
Cc1c(Cl)cccc1NC(=O)C1CCCN(C(=O)c2cnn(-c3ccccc3)c2-n2cccc2)C1 (stereo not drawn) 0.375%
C/C(=N/OC(=O)c1c(-c2c(F)cccc2Cl)noc1C)c1cnccn1 3.39%
Cc1ccccc1-c1csc(C(O)c2cccc(Cl)c2)n1 (stereo not drawn) 8.26%
CCOc1ccc(N(CC)S(=O)(=O)N2CCCC(C(=O)NCc3ccc(SC)cc3)C2)cc1 (stereo not drawn) 14.4%
O=C(COC(=O)Cc1ccc([N+](=O)[O-])cc1)NC1CCCCCC1 6.3%
CCN(CCCNC(=O)CSc1cc(=O)n(C)c2cc(Cl)ccc12)c1cccc(C)c1 -25.5%
CNC(=O)c1nnc(Cc2ccc(Cl)cc2)o1 25.3%
COc1ccc(N2CCN(C(=O)CCSCc3ccccc3F)CC2)cc1 10.3%
CCOc1ccc(CNC(=O)c2cc(=O)[nH]c3ccc(S(=O)(=O)N4CCCCC4)cc23)cc1 0%
CC(C)Oc1cc(F)ccc1-c1cc(C(=O)Nc2cccc(Cl)c2)[nH]n1 -0.284%
COc1cc(C(=O)N2CCN(C(=O)COc3cccc(C)c3)CC2)cc(OC)c1OC 9.38%

Potency, active:
O=C(Nc1cccc2cccnc12)c1cccc(Cl)c1 14.1 µM
CCN(C(=O)Cc1c(C(=O)O)n(CC)c2ccccc12)c1ccccc1C 25.1 µM
COc1cc(OC)c(OC)cc1/C=C/c1nc2ccccc2c(=O)n1-c1ccc(Br)c(C)c1 22.4 µM
Cc1nc2cc(C(F)(F)F)ccc2n1CCNc1nc(-c2cc(Cl)c(N)c(Cl)c2)cs1 22.4 µM
C#Cc1cc(N2CCN(C(=O)c3ccoc3)CC2)n2nc(-c3cccc(Cl)c3)cc2n1 22.4 µM
N/C(=N\OC(=O)Cc1ccccc1[N+](=O)[O-])c1ccc(Br)cc1 15.8 µM
CCOC(=O)c1cc2c(ccn2C)n1CC(=O)N1CCC(C)CC1 35.5 µM
COc1ccc(Nc2ncc3c(n2)CCN(C(=O)OC(C)(C)C)C3)cc1 14.1 µM
Cc1nc(Cl)cc(N/N=C/c2ccccc2)n1 7.94 µM
Clc1cccc(Cc2c(-c3cccc(Cl)c3)nc3ccc(Cl)cn23)c1 12.6 µM
COCCCNc1ccn2nc(-c3ccc(CC(C)C)cc3)cc2n1 17.8 µM
CC(C)(C)c1ccc(Oc2ccc(N)cc2)cc1 35.5 µM
CCCc1c(C(=O)O)cnn1-c1ccc(Cl)cc1 20 µM
C=CCOc1ccc(/C=C2/C(=O)ON=C2C)cc1OCC 12.6 µM
Cc1ccc(Nc2nc(-c3ccc(O)cc3O)cs2)nc1 20 µM
CN(CCOc1ccccc1)C(=O)c1cc(-c2ccco2)nc2ccccc12 35.5 µM
COc1ccc(Cl)cc1NC(=O)c1cccc(N2C(=O)C3CC=CCC3C2=O)c1 (stereo not drawn) 11.2 µM
Cc1ccc(-n2cc3ccc([N+](=O)[O-])cc3n2)cc1 15.8 µM
Cc1ccc(Cc2c(-c3ccco3)nc3ccc(Cl)cn23)cc1 6.31 µM
N#Cc1ccc(C2=CC(=O)C[C@H](c3ccc(Cl)cc3)C2)cc1 17.8 µM
